Experimental data: PubChem BioAssay (NCI)
Compounds without any hit were thinned out: in the full panel of roughly 79,000, 15% have a hit. Activity calls are given as the source filed them. Cut-off read from the data, not from the text of the source: active = growth inhibition above about 70%; inactive = the rest.

Experiments:
[1] = NCI Yeast Anticancer Drug Screen. Data for the wt1 strain (AID 149);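 note: 0% = growth of vehicle-treated wt1 cultures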; conditions: S. cerevisiae wt1 strain (SPY 50644) growth inhibition, active compounds read high
In short: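 Compounds are added to wt1 yeast cultures. Growth is then measured. Inhibition is expressed relative to vehicle-treated controls.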

[2] = NCI Yeast Anticancer Drug Screen. Data for the rad50EPP+ strain (AID 151);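 note: 0% = growth of vehicle-treated control cultures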; conditions: S. cerevisiae rad50 mutant strain, active compounds read high
In short: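 Vehicle-normalised growth inhibition; rad50EPP+ yeast strain, altered in DNA damage repair, compound-treated.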

[3] = NCI Yeast Anticancer Drug Screen. Data for the rad50 strain (AID 155);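 note: 0% = growth of vehicle-only cultures of the same strain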; conditions: S. cerevisiae rad50 strain growth inhibition, active compounds read high
In short: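 Inhibition values express reduced yeast growth in compound-treated cultures relative to vehicle-treated controls.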

[4] = NCI Yeast Anticancer Drug Screen. Data for the mec2-1 strain (AID 157); conditions: S. cerevisiae mec2-1 strain, active compounds read high
In short: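 Mutant yeast (mec2-1) grown with compound; growth inhibition relative to vehicle control reported.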

[5] = NCI Yeast Anticancer Drug Screen. Data for the rad14 strain (AID 159);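 note: 0% = growth of vehicle-treated control cultures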; conditions: S. cerevisiae rad14 strain growth inhibition, active compounds read high
In short: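 A mutant yeast strain defective in DNA damage repair is treated with compound; inhibition of its growth is scored against untreated, vehicle-exposed cultures.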

[6] = NCI Yeast Anticancer Drug Screen. Data for the sgs1 mgt1 strain (AID 161);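 note: 0% = growth of cultures given vehicle only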; conditions: S. cerevisiae sgs1 mgt1 strain, active compounds read high
In short: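 This yeast growth screen uses a strain with defined DNA-repair lesions; compound-treated growth is compared with vehicle-treated growth.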

[7] = NCI Yeast Anticancer Drug Screen. Data for the CLN2oe strain (AID 163);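 note: 0% = growth of vehicle-only control cultures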; conditions: S. cerevisiae CLN2oe strain, active compounds read high
In short: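 Compounds are applied to yeast harbouring a defined cell-cycle control change; reduced growth compared with vehicle-treated controls gives the value.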

[8] = NCI Yeast Anticancer Drug Screen. Data for the cln2 rad14 strain (AID 165);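 note: 0% = growth equal to vehicle treated cultures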; conditions: S. cerevisiae cln2 rad14 strain, active compounds read high
In short: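 Readout is yeast growth inhibition versus vehicle-treated controls, using a strain with cln2 and rad14 alterations exposed to compound.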

[9] = NCI Yeast Anticancer Drug Screen. Data for the bub3 strain (AID 167); conditions: S. cerevisiae bub3 mutant strain, active compounds read high
In short: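 Steps: expose the mutant yeast strain to compound; grow alongside vehicle-treated cultures; measure growth; express inhibition against the vehicle cultures.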

[10] = NCI Yeast Anticancer Drug Screen. Data for the wt2 strain (AID 169);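 note: 0% = growth of vehicle-treated yeast cultures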; conditions: S. cerevisiae wt2 strain growth inhibition, active compounds read high
In short: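 Against vehicle-treated controls, the growth of yeast exposed to each compound was compared, and the inhibition was recorded.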

[11] = NCI Yeast Anticancer Drug Screen. Data for the mlh1 strain (AID 171);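 note: 0% = growth of vehicle-treated control cultures of the same strain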; conditions: S. cerevisiae mlh1 strain growth inhibition, active compounds read high
In short: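 Measured: yeast growth. Reference: vehicle-treated controls. Organism: strain with a defined alteration affecting DNA damage repair or cell cycle control, treated with compound.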

[12] = NCI Yeast Anticancer Drug Screen. Data for the sgs1 strain (AID 173);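 note: 0% = growth of vehicle-only control cultures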; conditions: S. cerevisiae sgs1 mutant, active compounds read high
In short: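 Each compound was added to cultures of the altered yeast strain. Growth was recorded, and inhibition was derived by comparison with vehicle controls.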

[13] = NCI Yeast Anticancer Drug Screen. Data for the mlh1 rad18 strain (AID 175); conditions: S. cerevisiae mlh1 rad18 strain growth inhibition, active compounds read high
In short: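 Genetically defined yeast (DNA repair-deficient) exposed to compounds; growth inhibition determined relative to vehicle.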

[14] = NCI Yeast Anticancer Drug Screen. Data for the rad18 strain (AID 177); conditions: S. cerevisiae rad18 mutant growth inhibition, active compounds read high
In short: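 Vehicle-treated cultures served as the baseline for scoring compound-induced growth inhibition in DNA-repair-mutant yeast.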

[15] = at 5.0 µM (retest, dose inferred, filed as 0.5)
[16] = at 50.0 µM (retest, dose inferred, filed as 5.0)

Measured: growth inhibition

O=C1c2ccccc2C(=O)C1C(c1ccc(F)cc1)C1C(=O)c2ccccc2C1=O
inactive: [1]; at 1.2 µM 9% | [1]; at 3.7 µM 10% | [1]; at 11.0 µM 7% | [1]; at 33.0 µM 18% | [2]; at 1.2 µM -8% | [2]; at 3.7 µM 8% | [2]; at 11.0 µM 21% | [2]; at 33.0 µM 61% | [3]; at 1.2 µM 13% | [3]; at 3.7 µM 5% | [3]; [15] 21% | [3]; at 11.0 µM 7% | [3]; at 33.0 µM 28% | [3]; [16] 46% | [4]; at 1.2 µM -13% | [4]; at 3.7 µM -6% | [4]; [15] -14% | [4]; at 11.0 µM -14% | [4]; at 33.0 µM 6% | [5]; at 1.2 µM -20% | [5]; at 3.7 µM -20% | [5]; at 11.0 µM -52% | [5]; at 33.0 µM 0% | [6]; [15] 2% | [6]; [16] 41% | [6]; at 50.0 µM 56.2% | [7]; at 1.2 µM 6% | [7]; at 3.7 µM 0% | [7]; at 11.0 µM -1% | [7]; at 33.0 µM 34% | [8]; [15] 27% | [9]; at 1.2 µM -18% | [9]; at 3.7 µM -33% | [9]; [15] 17% | [9]; at 11.0 µM -34% | [9]; at 33.0 µM -17% | [10]; at 1.2 µM 1% | [10]; at 3.7 µM 2% | [10]; at 11.0 µM 1% | [10]; at 33.0 µM 22% | [11]; at 1.2 µM -17% | [11]; at 3.7 µM -15% | [11]; at 11.0 µM -16% | [11]; at 33.0 µM 5% | [12]; at 1.2 µM 11% | [12]; at 3.7 µM 25% | [12]; at 11.0 µM 41% | [12]; at 33.0 µM 54% | [13]; [15] 8% | [14]; at 1.2 µM -2% | [14]; at 3.7 µM -7% | [14]; at 11.0 µM 1% | [14]; at 33.0 µM 26%
active: [1]; at 100.0 µM 85% | [2]; at 100.0 µM 75% | [3]; at 50.0 µM 77.5% | [3]; at 100.0 µM 88% | [4]; [16] 81% | [4]; at 50.0 µM 75% | [4]; at 100.0 µM 83% | [5]; at 100.0 µM 82% | [7]; at 100.0 µM 86% | [8]; [16] 89% | [8]; at 50.0 µM 85.8% | [9]; [16] 87% | [9]; at 50.0 µM 79% | [9]; at 100.0 µM 83% | [10]; at 100.0 µM 81% | [11]; at 100.0 µM 82% | [12]; at 100.0 µM 89% | [13]; [16] 74% | [13]; at 50.0 µM 72.1% | [14]; at 100.0 µM 88%

COc1ccc2c(Cc3c4ccccc4cc4ccccc34)cncc2c1O
inactive: [1]; at 1.2 µM 2% | [1]; at 3.7 µM 4% | [1]; at 11.0 µM 12% | [1]; at 33.0 µM 56% | [2]; at 1.2 µM 4% | [2]; at 3.7 µM 18% | [2]; at 11.0 µM 41% | [2]; at 33.0 µM 68% | [3]; at 1.2 µM 4% | [3]; at 3.7 µM 6% | [3]; [15] 51% | [3]; at 11.0 µM 26% | [3]; at 33.0 µM 68% | [4]; at 1.2 µM 4% | [4]; at 3.7 µM 7% | [4]; [15] 19% | [4]; at 11.0 µM 12% | [4]; at 33.0 µM 33% | [5]; at 1.2 µM 6% | [5]; at 3.7 µM 7% | [5]; at 11.0 µM 27% | [7]; at 1.2 µM 5% | [7]; at 3.7 µM 7% | [7]; at 11.0 µM 9% | [7]; at 33.0 µM 18% | [7]; at 100.0 µM 68% | [8]; [15] -2% | [9]; at 1.2 µM 5% | [9]; at 3.7 µM 8% | [9]; [15] 8% | [9]; at 11.0 µM 19% | [9]; at 33.0 µM 45% | [10]; at 1.2 µM 1% | [10]; at 3.7 µM 4% | [10]; at 11.0 µM 18% | [11]; at 1.2 µM 4% | [11]; at 3.7 µM 7% | [11]; at 11.0 µM 15% | [11]; at 33.0 µM 60% | [12]; at 1.2 µM 2% | [12]; at 3.7 µM 8% | [12]; at 11.0 µM 36% | [14]; at 1.2 µM 9% | [14]; at 3.7 µM 4% | [14]; at 11.0 µM 25%
active: [1]; at 100.0 µM 93% | [2]; at 100.0 µM 80% | [3]; [16] 98% | [3]; at 50.0 µM 93.9% | [3]; at 100.0 µM 90% | [4]; [16] 97% | [4]; at 50.0 µM 91.5% | [4]; at 100.0 µM 86% | [5]; at 33.0 µM 95% | [5]; at 100.0 µM 93% | [8]; [16] 96% | [8]; at 50.0 µM 80.2% | [9]; [16] 97% | [9]; at 50.0 µM 87.7% | [9]; at 100.0 µM 85% | [10]; at 33.0 µM 91% | [10]; at 100.0 µM 93% | [11]; at 100.0 µM 91% | [12]; at 33.0 µM 89% | [12]; at 100.0 µM 91% | [13]; [15] 80% | [13]; [16] 97% | [13]; at 50.0 µM 95.6% | [14]; at 33.0 µM 86% | [14]; at 100.0 µM 88%
